For seven compounds, outcome, Potency and max activation results are on record in PubChem BioAssay (Tox21).

Each structure is given as a SMILES string. Unmarked numbers belong to inactive results. Inconclusive results are not listed. Calls of active or inactive are those of the source. Unless noted, calls follow the shape of the dose curve; as a rule, active = well fitted curve in the direction sought with a large enough effect in the repeat runs; inconclusive = weak or mixed curves; inactive = no such curve, though single readings can be large; an effect the other way counts as inactive or inconclusive.

For assay [1], the target named is Thyrotropin-releasing hormone receptor (Homo sapiens) (UniProt P34981). Nature of the assay: qHTS assay to identify small molecule agonists of the thyrotropin-releasing hormone receptor (TRHR) signaling pathway (AID 1346891; calls by dose curve;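 also: HEK293 cells expressing TRHR with calcium dye readout; series mostly up to about 58 µM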). A digest of the protocol:
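In 1536-format, 1500 TRHR-Hek293 cells per well grew 18 h, took up calcium dye for 2 h at 37 °C, received compound, and were read kinetically; 15-point titrations, triplicates.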

The nature of assay [2]: Human pregnane X receptor (PXR) small molecule agonists, qHTS cell viability counter screen (AID 1346977). Also: nearly all actives have a fitted effect of over 50% in size. A digest of the protocol: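 Readout is CellTiter-Fluor fluorescence from PXR-Luc HepG2 cells. Plated cells rested 5hr, then were treated with compounds for 24hr at 37C and 5% CO2, with reagent present during the last hour.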
A short description of assay [3]: Caspase-3/7 induction in HepG2 cells by small molecules, qHTS assay (AID 1346978). Also: nearly all actives have a fitted effect of over 15% in size. A digest of the protocol:
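Wild-type HepG2 cells (2,000/well) were settled 5 h at 37 C, 5% CO2, then exposed to compounds in DMSO for 17 h. Caspase-3/7 activity was read by luminescence 30 min after adding Caspase-Glo 3/7 reagent at room temperature.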

Assay [4] in a line: Caspase-3/7 induction in CHO-K1 cells by small molecules, qHTS assay (AID 1346980). Also: nearly all actives have a fitted effect of over 15% in size. A digest of the protocol:
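Wild-type cells were seeded at 1,500 per well and settled 5 hr at 37 C, 5% CO2, then exposed to DMSO-dissolved compounds for 17 hr. Caspase-Glo 3/7 reagent was added, and luminescence was read after 30min at room temperature.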

Assay [5] can be described thus: Caspase-3/7 induction in HepG2 cells by small molecules, qHTS cell viability counter screen (AID 1346981). Also: series mostly up to about 92 µM; nearly all actives have a fitted effect of over 30% in size. A digest of the protocol:
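Counter screen for cytotoxicity: HepG2 exposed 16 hr to compounds, then CellTiter-Fluor viability signal (fluorescence, 1 hr reagent incubation).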

The target of assay [6] is Nuclear receptor subfamily 1 group I member 2 (Homo sapiens) (UniProt O75469). Nature of the assay: Human pregnane X receptor (PXR) small molecule agonists, qHTS assay (AID 1346982). Also: nearly all actives have a fitted effect of over 35% in size. Also: potency is read from the fitted curve at half-maximal effect. A digest of the protocol:
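Luminescence (ONE-Glo, 30 min RT) after 24 hr compound exposure of PXR-Luc HepG2 cells; cells rested 5 hr post-plating in 5% charcoal-stripped FBS medium.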

Assay [7] addresses Acetylcholinesterase (Homo sapiens) (UniProt P22303). Nature of the assay: Acetylcholinesterase (AChE) small molecule antagonists: colormetric cell-based qHTS assay (AID 1347395; calls by dose curve; also: nearly all actives have a fitted effect of over 30% in size). A digest of the protocol:
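Neuroblastoma line SH-SY5Y supplied the enzyme; cells were preincubated with compound for 30 min at 37 C and 5% CO2. Acetylthiocholine with DTNB was then added for 90 min at 37 C, and thiocholine was measured by colour.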

Assay [8] has the same target. Nature of the assay: Acetylcholinesterase (AChE) small molecule antagonists: enzyme-based qHTS assay (AID 1347397; calls by dose curve; also: nearly all actives have a fitted effect of over 55% in size). The note with it: Potency: AChE enzyme activity inhibition; outcome: AChE enzyme activity inhibition. A digest of the protocol:
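Human recombinant acetylcholinesterase; substrate acetylthiocholine; thiocholine quantified with DTNB (colorimetric). Compound preincubation 30 min RT; reaction 10 min RT.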

The target is the same in assay [9]. The assay can be described thus: Acetylcholinesterase (AChE) small molecule antagonists: fluorescence cell-based qHTS assay (AID 1347398; calls by dose curve; also: nearly all actives have a fitted effect of over 50% in size). The note with it: Potency: AChE activity; outcome: AChE activity. A digest of the protocol: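 Thiocholine generated from acetylthiocholine by SH-SY5Y cell AChE is detected with Thiolite Green (Ex/Em 490/520 nm) after 40 min at room temperature, following 30 min compound pretreatment at 37 C.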

Assay [10] shares this target. Nature of the assay: Acetylcholinesterase (AChE) small molecule antagonists: enzyme-based qHTS assay with human liver microsomes (AID 1347399; calls by dose curve; also: nearly all actives have a fitted effect of over 60% in size). The note with it: Potency: qHTS inhibition; outcome: qHTS inhibition. A digest of the protocol:
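Recombinant human AChE (50 mU/mL in the enzyme mix) and human liver microsomes (0.25 mg/mL final) were preincubated with compound and NADPH (0.25 mg/mL final) for 30 min at 37 C. Acetylthiocholine/DTNB was then added; thiocholine was read colorimetrically after 10 min at room temperature.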

The target in assay [11] is Cytochrome P450 2D6 (Homo sapiens) (UniProt P10635). Nature of the assay: Cytochrome P450 Family 2 Subfamily D Member 6 (CYP2D6) small molecule antagonists: luciferase reporter qHTS assay (AID 1671196). Also: nearly all actives have a fitted effect of over 50% in size. Also: potency is read from the fitted curve at half-maximal effect. A digest of the protocol:
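Inhibition of CYP2D6 was gauged by loss of luminescence, since light produced tracks the luciferin generated from a proluciferin substrate. A 10 min room-temperature preincubation preceded 1 h NADPH-supported turnover.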

For assay [12], the target named is Cytochrome P450 2C19 (Homo sapiens) (UniProt P33261). The assay can be described thus: Cytochrome P450 Family 2 Subfamily C Member 19 (CYP2C19) small molecule antagonists: luciferase reporter qHTS assay (AID 1671197). Also: nearly all actives have a fitted effect of over 65% in size. Also: potency is read from the fitted curve at half-maximal effect. A digest of the protocol:
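Enzyme-substrate mix with proluciferin substrate (P450-Glo CYP2C19 system) preincubated with compounds 10 min at room temperature; NADPH regeneration solution added, 37C for 1 h; detection reagent stops reaction, luminescence read after 20 min. Ketoconazole positive control.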

The target of assay [13] is Cytochrome P450 2C9 (Homo sapiens) (UniProt P11712). The assay can be described thus: Cytochrome P450 Family 2 Subfamily C Member 9 (CYP2C9) small molecule antagonists: luciferase reporter qHTS assay (AID 1671198). Also: nearly all actives have a fitted effect of over 50% in size. Also: potency is read from the fitted curve at half-maximal effect. A digest of the protocol:
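CYP2C9 activity was measured with a P450-Glo proluciferin substrate. Enzyme–substrate mix was held with compound for 10 min at room temperature, then NADPH regeneration solution was added for 1 h at 37C. Luciferin product was read as luminescence.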

In assay [14] the target is Cytochrome P450 1A2 (Homo sapiens) (UniProt P05177). Nature of the assay: Cytochrome P450 Family 1 Subfamily A Member 2 (CYP1A2) small molecule antagonists: luciferase reporter qHTS assay (AID 1671199). Also: nearly all actives have a fitted effect of over 50% in size. Also: potency is read from the fitted curve at half-maximal effect. A digest of the protocol: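 Signal from luciferin formed by CYP1A2 from a proluciferin substrate is read as luminescence, expressed in relative luminescence units. Compounds sit with enzyme 10 min, NADPH-driven reaction runs 1 h, all at room temperature.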

The target of assay [15] is Voltage-gated inwardly rectifying potassium channel KCNH2 (Homo sapiens) (UniProt Q12809). Nature of the assay: Human Ether-a-go-go-Related Gene (hERG) channel small molecule antagonists: fluorescence cell-based qHTS assay (AID 1671200). A digest of the protocol: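 Measured: Tl+ flux via fluorescence (480/540 nm) in hERG-expressing U2OS cells after 1 h dye loading at room temperature.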

Assay [16] has as its target Cytochrome P450 3A4 (Homo sapiens) (UniProt P08684). Nature of the assay: Cytochrome P450 Family 3 Subfamily A Member 4 (CYP3A4) small molecule antagonists: luciferase reporter qHTS assay (AID 1671201). Also: nearly all actives have a fitted effect of over 50% in size. Also: potency is read from the fitted curve at half-maximal effect. A digest of the protocol:
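Setup: enzyme-substrate mix, compound pin transfer, 10 min RT. Reaction: NADPH regeneration solution, 1 h RT. Readout: detection reagent stops turnover, luminescence measured after 20 min, expressed in relative luminescence units.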

Assay [17] in a line: Caspase-3/7 induction in CHO-K1 cells by small molecules, qHTS cell viability counter screen (AID 1346979). Also: nearly all actives have a fitted effect of over 35% in size. A digest of the protocol:
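To flag cytotoxic compounds, treated CHO-K1 wild-type cells were given CellTiter-Fluor at 16hr and read fluorescently after 1hr at 37C; the caspase-3/7 luminescence was measured in these same wells.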

In assay [18] the target is Nuclear receptor subfamily 1 group I member 2 (Rattus norvegicus) (UniProt Q9R1A7). Nature of the assay: Rat pregnane X receptor (rPXR) activation by small molecules, qHTS assay (AID 1346983). Also: nearly all actives have a fitted effect of over 20% in size. The note with it: rPXR luciferase reporter cells, One-Glo luminescence, 24 h; stronger effect = higher value. A digest of the protocol:
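Cell-based rPXR luciferase reporter assay, 2,000 cells per well, rested 5hr at 37 C before compound addition in DMSO, then 24 hr at 37 C. One-Glo reagent was added and luminescence read after 30 min at room temperature.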

For assay [19], the target named is Nuclear receptor subfamily 1 group I member 2 (Homo sapiens) (UniProt O75469). The assay can be described thus: Human pregnane X receptor (PXR) activation by small molecules, qHTS assay (AID 1346985). Also: nearly all actives have a fitted effect of over 40% in size. A digest of the protocol:
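DPX-2 cells (HepG2 co-transfected with a PXR response element and a CYP3A4-promoter luciferase construct) were seeded at 2,000 per well, rested 5 hr at 37C, then exposed to DMSO-dissolved compounds for 24 hr. Activation was read as luciferase luminescence.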
% is scaled to controls: 0 for no effect and ±100 for the full control effect.

Sequence of Acetylcholinesterase (Homo sapiens) (P22303 whole entry, looked up): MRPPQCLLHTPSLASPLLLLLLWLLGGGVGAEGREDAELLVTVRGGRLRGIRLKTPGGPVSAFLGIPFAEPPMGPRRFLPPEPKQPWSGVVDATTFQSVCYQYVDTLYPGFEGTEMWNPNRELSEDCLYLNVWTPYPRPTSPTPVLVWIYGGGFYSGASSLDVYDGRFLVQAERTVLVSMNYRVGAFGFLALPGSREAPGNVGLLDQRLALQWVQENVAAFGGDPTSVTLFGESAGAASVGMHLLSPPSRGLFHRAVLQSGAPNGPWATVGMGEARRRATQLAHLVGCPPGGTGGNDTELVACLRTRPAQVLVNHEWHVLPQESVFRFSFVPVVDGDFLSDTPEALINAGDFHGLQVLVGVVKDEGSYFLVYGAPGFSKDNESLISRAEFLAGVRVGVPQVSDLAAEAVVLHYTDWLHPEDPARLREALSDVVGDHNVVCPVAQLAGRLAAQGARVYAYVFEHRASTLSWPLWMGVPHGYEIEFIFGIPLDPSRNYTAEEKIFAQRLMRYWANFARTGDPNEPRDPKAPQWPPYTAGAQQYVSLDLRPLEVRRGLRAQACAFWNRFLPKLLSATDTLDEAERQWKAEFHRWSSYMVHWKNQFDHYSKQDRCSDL
Sequence of Cytochrome P450 2C9 (Homo sapiens) (P11712 whole entry, looked up): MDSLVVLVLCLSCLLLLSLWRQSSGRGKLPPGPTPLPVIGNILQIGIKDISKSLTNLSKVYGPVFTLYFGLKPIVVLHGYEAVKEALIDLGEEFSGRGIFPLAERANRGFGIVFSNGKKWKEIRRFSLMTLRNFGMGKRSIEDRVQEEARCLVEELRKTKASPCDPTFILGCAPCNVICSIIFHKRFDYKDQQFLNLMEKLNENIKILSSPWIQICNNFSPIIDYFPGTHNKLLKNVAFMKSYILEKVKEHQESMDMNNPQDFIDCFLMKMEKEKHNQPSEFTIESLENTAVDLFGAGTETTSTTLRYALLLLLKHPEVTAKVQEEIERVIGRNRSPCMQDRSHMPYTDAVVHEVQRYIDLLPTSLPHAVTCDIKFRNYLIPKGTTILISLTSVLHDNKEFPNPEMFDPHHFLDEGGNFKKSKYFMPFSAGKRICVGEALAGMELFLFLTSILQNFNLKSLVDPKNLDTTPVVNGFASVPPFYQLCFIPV
Sequence of Cytochrome P450 2C19 (Homo sapiens) (P33261 whole entry, looked up): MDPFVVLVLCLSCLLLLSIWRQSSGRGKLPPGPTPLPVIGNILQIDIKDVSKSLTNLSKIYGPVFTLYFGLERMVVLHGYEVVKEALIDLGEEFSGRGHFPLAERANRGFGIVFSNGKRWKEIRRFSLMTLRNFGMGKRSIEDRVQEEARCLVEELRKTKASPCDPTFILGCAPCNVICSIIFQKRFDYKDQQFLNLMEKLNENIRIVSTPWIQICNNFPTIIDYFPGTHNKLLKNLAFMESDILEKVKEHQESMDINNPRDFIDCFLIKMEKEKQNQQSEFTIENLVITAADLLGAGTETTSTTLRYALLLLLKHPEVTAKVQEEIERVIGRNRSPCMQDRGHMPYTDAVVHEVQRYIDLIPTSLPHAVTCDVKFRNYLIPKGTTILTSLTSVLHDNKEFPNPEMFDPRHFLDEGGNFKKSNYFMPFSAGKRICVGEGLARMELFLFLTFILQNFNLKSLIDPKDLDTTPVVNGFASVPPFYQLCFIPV
Sequence of Thyrotropin-releasing hormone receptor (Homo sapiens) (P34981 whole entry, looked up): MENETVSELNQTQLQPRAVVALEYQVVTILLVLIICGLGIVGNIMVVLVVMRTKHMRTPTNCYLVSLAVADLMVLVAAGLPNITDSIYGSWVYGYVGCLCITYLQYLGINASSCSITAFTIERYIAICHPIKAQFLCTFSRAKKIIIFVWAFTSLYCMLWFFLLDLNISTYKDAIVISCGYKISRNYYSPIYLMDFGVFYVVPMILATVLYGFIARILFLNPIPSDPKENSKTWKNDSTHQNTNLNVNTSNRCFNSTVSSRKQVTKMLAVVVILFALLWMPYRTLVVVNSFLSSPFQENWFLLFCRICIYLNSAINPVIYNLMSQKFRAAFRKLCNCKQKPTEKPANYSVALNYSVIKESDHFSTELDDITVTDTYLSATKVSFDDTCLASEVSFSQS
Sequence of Voltage-gated inwardly rectifying potassium channel KCNH2 (Homo sapiens) (Q12809 whole entry, looked up): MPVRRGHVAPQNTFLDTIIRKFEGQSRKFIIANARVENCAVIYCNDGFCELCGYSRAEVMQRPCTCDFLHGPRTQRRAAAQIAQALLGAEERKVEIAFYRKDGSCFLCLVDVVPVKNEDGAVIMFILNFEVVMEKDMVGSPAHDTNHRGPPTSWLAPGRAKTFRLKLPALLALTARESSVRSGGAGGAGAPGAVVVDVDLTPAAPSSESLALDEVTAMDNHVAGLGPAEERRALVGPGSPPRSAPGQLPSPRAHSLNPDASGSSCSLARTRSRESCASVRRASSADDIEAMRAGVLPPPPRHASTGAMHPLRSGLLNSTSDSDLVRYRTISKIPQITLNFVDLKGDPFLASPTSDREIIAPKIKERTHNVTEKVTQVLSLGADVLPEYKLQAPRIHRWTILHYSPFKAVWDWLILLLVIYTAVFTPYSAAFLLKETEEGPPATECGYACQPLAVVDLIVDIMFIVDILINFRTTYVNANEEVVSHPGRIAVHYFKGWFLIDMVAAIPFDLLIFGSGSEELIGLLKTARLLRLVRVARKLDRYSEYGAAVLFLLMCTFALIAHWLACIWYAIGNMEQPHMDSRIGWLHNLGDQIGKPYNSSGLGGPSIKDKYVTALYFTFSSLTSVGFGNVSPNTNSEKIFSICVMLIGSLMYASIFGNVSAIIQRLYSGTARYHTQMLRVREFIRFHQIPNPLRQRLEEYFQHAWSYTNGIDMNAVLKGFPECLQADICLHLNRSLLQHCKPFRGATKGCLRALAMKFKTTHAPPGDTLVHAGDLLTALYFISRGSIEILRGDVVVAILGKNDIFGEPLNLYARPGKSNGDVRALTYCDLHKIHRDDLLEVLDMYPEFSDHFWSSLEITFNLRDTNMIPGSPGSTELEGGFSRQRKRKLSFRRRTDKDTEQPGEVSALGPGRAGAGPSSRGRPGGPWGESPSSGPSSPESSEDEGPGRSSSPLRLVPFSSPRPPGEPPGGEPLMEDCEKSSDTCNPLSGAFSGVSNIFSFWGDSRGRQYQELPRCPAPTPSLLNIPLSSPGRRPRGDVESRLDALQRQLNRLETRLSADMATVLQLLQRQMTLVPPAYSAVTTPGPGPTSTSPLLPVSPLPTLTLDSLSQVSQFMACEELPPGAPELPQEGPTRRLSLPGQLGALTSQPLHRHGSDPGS
Sequence of Cytochrome P450 2D6 (Homo sapiens) (P10635 whole entry, looked up): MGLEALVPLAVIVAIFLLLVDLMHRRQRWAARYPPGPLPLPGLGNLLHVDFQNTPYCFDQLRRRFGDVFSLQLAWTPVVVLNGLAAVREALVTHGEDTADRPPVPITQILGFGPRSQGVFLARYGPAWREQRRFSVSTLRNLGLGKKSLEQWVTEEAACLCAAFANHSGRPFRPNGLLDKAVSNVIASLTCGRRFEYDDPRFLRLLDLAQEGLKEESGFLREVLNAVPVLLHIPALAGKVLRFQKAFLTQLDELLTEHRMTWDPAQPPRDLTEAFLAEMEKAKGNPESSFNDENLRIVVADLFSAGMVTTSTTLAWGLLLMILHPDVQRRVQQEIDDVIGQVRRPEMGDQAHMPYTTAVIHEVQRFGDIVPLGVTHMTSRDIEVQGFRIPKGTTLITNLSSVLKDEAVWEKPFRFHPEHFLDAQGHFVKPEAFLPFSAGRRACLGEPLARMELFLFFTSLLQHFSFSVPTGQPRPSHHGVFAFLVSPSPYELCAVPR
Sequence of Cytochrome P450 1A2 (Homo sapiens) (P05177 whole entry, looked up): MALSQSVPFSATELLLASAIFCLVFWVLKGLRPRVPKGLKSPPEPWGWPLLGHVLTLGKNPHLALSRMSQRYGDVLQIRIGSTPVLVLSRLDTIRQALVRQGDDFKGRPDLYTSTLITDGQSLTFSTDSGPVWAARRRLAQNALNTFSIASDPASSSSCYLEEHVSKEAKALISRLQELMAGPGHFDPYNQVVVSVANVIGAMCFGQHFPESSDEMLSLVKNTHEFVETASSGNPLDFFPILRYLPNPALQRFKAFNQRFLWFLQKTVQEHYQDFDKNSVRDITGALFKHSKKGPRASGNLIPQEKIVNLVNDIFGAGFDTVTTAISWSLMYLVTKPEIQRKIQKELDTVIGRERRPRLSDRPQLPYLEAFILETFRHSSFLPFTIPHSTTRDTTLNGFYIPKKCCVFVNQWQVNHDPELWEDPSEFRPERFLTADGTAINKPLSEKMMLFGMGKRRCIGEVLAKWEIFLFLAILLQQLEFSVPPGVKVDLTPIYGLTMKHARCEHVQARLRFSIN
Sequence of Nuclear receptor subfamily 1 group I member 2 (Homo sapiens) (O75469 whole entry, looked up): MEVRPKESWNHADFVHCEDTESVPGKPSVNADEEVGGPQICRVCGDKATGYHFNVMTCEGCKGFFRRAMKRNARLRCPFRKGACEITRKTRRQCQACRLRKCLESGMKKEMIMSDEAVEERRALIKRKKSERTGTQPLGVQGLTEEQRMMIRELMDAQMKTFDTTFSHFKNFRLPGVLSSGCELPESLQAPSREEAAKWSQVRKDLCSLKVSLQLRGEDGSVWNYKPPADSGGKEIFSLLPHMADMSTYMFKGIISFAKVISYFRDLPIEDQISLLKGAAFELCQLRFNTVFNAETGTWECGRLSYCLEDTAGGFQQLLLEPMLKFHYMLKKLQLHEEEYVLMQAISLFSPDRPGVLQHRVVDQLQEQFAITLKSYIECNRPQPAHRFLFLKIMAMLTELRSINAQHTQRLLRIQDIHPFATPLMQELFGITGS

On to `CCOP(=S)(OCC)SCCl`, for which the result in [1], in [3] and in [4] was inactive. In addition, the Potency result in assay [2], in [5], in assay [6], in [7], in assay [8] and in assay [9] was “inactive” each time. Also, the Potency entry in assay [10], in [11] and in assay [15] was “inactive” throughout. The Potency in [12] was 35.6 µM (active); in assay [13] it was 14.2 µM (active); in assay [14] it was 25.2 µM (active); in [16], 11.2 µM (active).

Regarding `C=C1C[C@@H]2[C@H](CC[C@]3(C)C(=O)CC[C@@H]23)[C@@]2(C)C=CC(=O)C=C12`, the call in assay [1], in [3] and in assay [4] was inactive. For the same compound, the Potency result in assay [2], in assay [5], in assay [7], in [8], in assay [9] and in assay [10] was “inactive” throughout. Also, the Potency entry in [14], in [15] and in assay [16] was “inactive” throughout. The figures for the Potency in [6] and in assay [12] were 26.6 µM (active) and 4.36 µM (active), respectively.

Consider `N#CN`, for which the compound was called inactive in [1] and in assay [4]. Besides, the Potency result in assay [2], in assay [17], in assay [5], in assay [6], in [19] and in assay [7] was “inactive” in each case. Besides, the Potency result in assay [8], in [9], in [10], in [11], in assay [12] and in [13] was “inactive” in each case. For the same compound, the Potency result in assay [14], in assay [15] and in [16] was “inactive” in each case. Further, the max activation in assay [18] was 0.661%.

With `CC1NCCOC1c1ccccc1` (stereo not given), the compound was classed as inactive in assay [1], in assay [3] and in assay [4]. For the same compound, the Potency result in assay [2], in assay [5], in [6], in [19], in assay [7] and in assay [8] was “inactive” each time. Besides, the Potency entry in [9], in assay [10], in assay [12], in assay [13], in assay [14] and in assay [16] was “inactive” each time. The max activation in assay [18] was -1.57%.

`COC(=O)[C@@H](N)CCCN/C(N)=N/[N+](=O)[O-]`: the compound was classed as inactive in assay [1], in assay [3] and in assay [4]. For the same compound, the Potency entry in [2], in assay [5], in [7], in assay [9], in assay [10] and in [11] was “inactive” each time. The Potency entry in [12], in [14] and in assay [15] was “inactive” in each case. The max activation in [18] was 0.511%.

Consider `S=C=S`, for which the compound was called inactive in [1], in assay [3] and in [4]. In addition, the Potency result in [2], in [5], in assay [6], in assay [19], in assay [8] and in assay [9] was “inactive” in each case. Moreover, the Potency entry in assay [10], in assay [15] and in assay [16] was “inactive” throughout. Besides, the max activation in assay [18] was 3.06%. For the same compound, the Potency is 44.3 µM (active) in assay [12], 49.7 µM (active) in [13] and 39.5 µM (active) in assay [14].

As for `CCC(=O)OC1(c2ccccc2)CCN(C)CC1`, the compound was classed as inactive in [1], in assay [3] and in [4]. Also, the Potency entry in [2], in assay [5], in [6], in [12], in assay [13] and in assay [14] was “inactive” throughout. Further, the Potency result in [15] and in [16] was “inactive” each time. Also, the Potency in assay [11] is 37.5 µM (active).
